# Experimental data taken from PubChem BioAssay (EPA / NIEHS).
# Records with an inconclusive call do not appear. Some compounds were tested as several samples or in several runs, with calls that do not always agree. Activity calls are given as the source filed them. The calls were made as follows, unless noted: active = hit-call score of the fitted dose curve at least 0.9, where 1 is the maximum; inactive = score below 0.9.
# Key:
# [1] = ACEA_ER_80hr: ACEA Biosciences xCELLigence Real-Time Cell Analysis on Estrogen Receptor Agonism for Proliferation (AID 2282667; active = hit-call score of the fitted dose curve at least 0.9, where 1 is the maximum); conditions: T47D proliferation, impedance (xCELLigence), 80 h
# Procedure, shortened: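 T47D human breast cells were seeded on electrode plates, monitored overnight, then exposed continuously to compounds in eight-point 1:4 dilutions from 100 uM (max 0.5% DMSO). Impedance-based growth was read at 80 h, fitted upward relative to DMSO.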
# [2] = APR_HepG2_CellCycleArrest_24hr: Apredica 24-hour HepG2 Assay for Cell Cycle Arrest (AID 2282905); conditions: imaging, actives raise or lower the signal;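 also: cell cycle arrest scored as ratio of 2N to 4N nuclear DNA content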
# Procedure, shortened: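 HepG2 cells were exposed to compounds at 0.39–200 uM (ten concentrations, duplicate) in 0.5% v/v DMSO for 24 hr. After formaldehyde fixation and Triton permeabilization, Hoechst 33342-stained nuclei were imaged at 20x; DNA content was quantified, with bidirectional fitting against DMSO.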
# [3] = APR_HepG2_NuclearSize_24hr: Apredica 24-hour HepG2 Assay for Nuclear Size (AID 2282907); conditions: high-content imaging, actives raise or lower the signal
# Procedure, shortened: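 HepG2 human liver cells were exposed for 24 hr to compounds at 0.39–200 uM (ten concentrations, duplicate) in 0.5% v/v DMSO. They were then formaldehyde-fixed, Triton-permeabilized and Hoechst 33342-stained, and nuclear diameter was imaged at 20x. Bidirectional fits were made against DMSO.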
# [4] = APR_HepG2_CellLoss_24hr: Apredica 24-hour HepG2 Assay for Cell Loss (AID 2282908); conditions: high-content imaging;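 as to AC50: fit in both directions so a hit may be cell loss or gain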
# Procedure, shortened: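 Compounds were tested at 0.39–200 uM in duplicate with 0.5% v/v DMSO final. Cells were then fixed in 3.7% formaldehyde, Hoechst 33342 nuclei were imaged at 20x by HCS, and cell number was fitted bidirectionally against DMSO.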
# [5] = APR_HepG2_MicrotubuleCSK_24hr: Apredica 24-hour HepG2 Assay for Microtubule CSK Stabilty (AID 2282909); conditions: HepG2 microtubule cytoskeleton imaging, actives raise or lower the signal
# Procedure, shortened: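 HepG2 cells exposed 24 h to compounds at 0.39–200 uM (duplicate, 0.5% v/v DMSO final), then fixed, permeabilized and immunostained for alpha-tubulin with Hoechst 33342. Cytoskeleton imaged at 20x; bidirectional fit versus DMSO baseline.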
# [6] = APR_HepG2_MitoMembPot_24hr: Apredica 24-hour HepG2 Assay for Mitochondrial Membrane Potential (AID 2282911); conditions: imaging, actives raise or lower the signal
# Procedure, shortened: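 HepG2 human liver cells were exposed 24 hr to compounds at 0.39–200 uM (final DMSO 0.5% v/v) in duplicate. MitoTracker Red CMXRos (250 nM, 30 min) was loaded before formaldehyde fixation; fluorescence was imaged by ArrayScan HCS and fitted bidirectionally versus DMSO.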
# [7] = APR_HepG2_MitoMass_24hr: Apredica 24-hour HepG2 Assay for Mitochondrial Mass (AID 2282912); conditions: high-content imaging, actives raise or lower the signal
# Procedure, shortened: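 Human HepG2 liver cells were exposed for 24 hr to compounds at 0.39–200 uM (duplicates, 0.5% v/v DMSO final). They were stained live with 250 nM MitoTracker Red CMXRos for 30 min, fixed in 3.7% formaldehyde, and imaged by HCS fluorescence; signals were fitted bidirectionally against DMSO.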
# [8] = APR_HepG2_p53Act_24hr: Apredica 24-hour HepG2 Assay for p53 Activation (AID 2282913); conditions: high-content imaging, actives raise or lower the signal;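 also: p53 protein immunofluorescence averaged per cell in HepG2 with Hoechst nuclei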
# Procedure, shortened: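 HepG2 cells exposed 24 hr to compounds at 0.39–200 uM (10 concentrations, duplicate), final DMSO 0.5% v/v. After formaldehyde fixation and Triton permeabilization, p53 was immunolabeled (sheep anti-p53, Cy5 secondary) with Hoechst 33342 nuclear counterstain, then imaged by high-content fluorescence microscopy.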
# [9] = APR_HepG2_CellCycleArrest_72hr: Apredica 72-hour HepG2 Assay for Cell Cycle Arrest (AID 2282914); conditions: high-content imaging, actives raise or lower the signal
# Procedure, shortened: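 HepG2 cells were exposed to compounds at 0.39–200 uM (0.5% v/v DMSO final, duplicates) for 72 hr, fixed in 3.7% formaldehyde, permeabilized and stained with Hoechst 33342. Nuclear DNA content was quantified by high-content imaging; gain or loss of signal was fitted bidirectionally against DMSO.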
# [10] = APR_HepG2_CellLoss_72hr: Apredica 72-hour HepG2 Assay for Cell Loss (AID 2282915); conditions: high-content imaging
# Procedure, shortened: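 Cell number comes from Hoechst 33342-labelled nuclei, imaged at 20x after 3.7% formaldehyde fixation. Dosing was 0.39–200 uM, ten concentrations in duplicate, 0.5% DMSO final, for 72 h. Bidirectional fit relative to DMSO baseline.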
# [11] = APR_HepG2_P-H2AX_72hr: Apredica 72-hour HepG2 Assay for H2AX Phosphorylation (AID 2282916); conditions: imaging, actives raise or lower the signal;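 also: phospho-histone H2A.x immunostain intensity per cell marking DNA damage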
# Procedure, shortened: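 HepG2 human liver cells were exposed for 72 hr to compounds at 0.39–200 uM (10 concentrations, duplicate per plate) in 0.5% v/v DMSO. Fixed, permeabilized cells were immunolabeled for phospho-histone H2A.x with Hoechst 33342 and imaged by HCS fluorescence; bidirectional fit versus DMSO.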
# [12] = APR_HepG2_MitoMembPot_72hr: Apredica 72-hour HepG2 Assay for Mitochondrial Membrane Potential (AID 2282917); conditions: imaging, actives raise or lower the signal
# Procedure, shortened: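 Membrane potential read by MitoTracker Red CMXRos (250 nM, 30 min, pre-fixation) fluorescence imaging of HepG2 after 72 hr exposure. Ten concentrations, 0.39–200 uM, duplicate wells, 0.5% DMSO; fitted in both directions against DMSO baseline.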
# [13] = APR_HepG2_MitoticArrest_72hr: Apredica 72-hour HepG2 Assay for Mitotic Arrest (AID 2282918); conditions: high-content imaging, actives raise or lower the signal
# Procedure, shortened: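 HepG2 cells were exposed for 72 hr to compound at 0.39–200 uM (10 concentrations, duplicate) in 0.5% v/v DMSO, fixed in 3.7% formaldehyde, immunostained for phospho-histone H3 with Hoechst 33342 and imaged by high-content fluorescence; bidirectional fits versus DMSO.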
# [14] = APR_HepG2_MicrotubuleCSK_72hr: Apredica 72-hour HepG2 Assay for Microtubule CSK Stabilty (AID 2282919); conditions: HepG2 microtubule cytoskeleton, high-content imaging, actives raise or lower the signal
# Procedure, shortened: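 Read-out is tubulin fluorescence intensity from high-content imaging of HepG2 cells, with nuclei identified by Hoechst 33342. Treatment lasts 72 h at 0.39–200 uM, and curves are fitted bidirectionally against the DMSO negative control.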
# [15] = APR_HepG2_P-H2AX_24hr: Apredica 24-hour HepG2 Assay for H2AX Phosphorylation (AID 2282920); conditions: high-content imaging, actives raise or lower the signal
# Procedure, shortened: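 HepG2 human liver cells were exposed for 24 hr to compounds at 0.39–200 uM in duplicate, with 0.5% v/v DMSO final. Fixed cells were immunostained for phospho-histone H2A.x plus Hoechst 33342, imaged by HCS fluorescence, and fitted bidirectionally against DMSO.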
# [16] = APR_HepG2_StressKinase_72hr: Apredica 72-hour HepG2 Assay for Stress Kinase (AID 2282921); conditions: HepG2 stress kinase (phospho-c-Jun) imaging, actives raise or lower the signal
# Procedure, shortened: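 Cells were exposed for 72 h to ten concentrations (0.39–200 uM, duplicate) at 0.5% v/v DMSO final, then fixed with 3.7% formaldehyde, permeabilized and immunostained for phospho-c-Jun (Cy3 secondary) with Hoechst nuclear counterstain.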
# [17] = APR_HepG2_StressKinase_24hr: Apredica 24-hour HepG2 Assay for Stress Kinase (AID 2282922); conditions: HepG2 stress kinase (phospho-c-Jun) imaging, actives raise or lower the signal
# Procedure, shortened: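 HepG2, 24 hr dosing, 0.39–200 uM in duplicate, 0.5% DMSO; formaldehyde fix (3.7%), 0.5% Triton X-100; anti-phospho-c-Jun + Cy3 secondary, Hoechst counterstain; ArrayScan imaging; bidirectional curve fit vs DMSO baseline.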
# [18] = APR_HepG2_p53Act_72hr: Apredica 72-hour HepG2 Assay for p53 Activation (AID 2282923); conditions: high-content imaging, actives raise or lower the signal;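 also: average cellular p53 protein immunofluorescence intensity in HepG2 cells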
# Procedure, shortened: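 Cells were dosed for 72 hr with compounds at 0.39–200 uM in duplicate (final DMSO 0.5% v/v), then fixed in 3.7% formaldehyde, permeabilized with Triton X-100 and immunostained for p53 (Cy5) with Hoechst 33342 nuclear counterstain.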
# [19] = APR_HepG2_MitoMass_72hr: Apredica 72-hour HepG2 Assay for Mitochondrial Mass (AID 2282924); conditions: high-content imaging, actives raise or lower the signal;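 also: MitoTracker Red CMXRos stain intensity per cell imaged as mitochondrial mass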
# Procedure, shortened: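 HepG2, 72 hr cmpd, 10 conc 0.39–200 uM in dup, DMSO 0.5% v/v. MitoTracker Red CMXRos 250 nM 30 min pre-fix; formaldehyde 3.7% fix 30 min RT. HCS imaging, gain/loss fit vs DMSO.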
# [20] = APR_HepG2_NuclearSize_72hr: Apredica 72-hour HepG2 Assay for Nuclear Size (AID 2282925); conditions: high-content imaging, actives raise or lower the signal
# Procedure, shortened: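 HepG2; cpd 0.39–200 uM, 10 conc, duplicate; 72 h; DMSO 0.5% v/v; fix 3.7% formaldehyde 30 min RT; Triton permeabilization; Hoechst 2 ug/mL; HCS imaging 20x; nuclear diameter; gain/loss fit vs DMSO.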
smiles,measurement,setting,value
ClCc1cccnc1,outcome,[1],inactive
CC1CCCCC1NC(=O)Nc1ccccc1 (stereo not drawn),outcome,[1],inactive
BrCCBr,outcome,[1],inactive
CCc1ccccc1C,AC50,[1],0.0879 µM (active)
O=C(OC1CCCCC1)c1ccccc1C(=O)OC1CCCCC1,outcome,[1],inactive
CCCCCCCCSC(=O)Oc1cc(Cl)nnc1-c1ccccc1,AC50,[1],50 µM (active)
CCOP(=S)(OCC)SCCS(=O)(=O)CC,outcome,[1],inactive
NN=C(N)N,outcome,[1],inactive
CC(C#N)CCC#N (stereo not drawn),outcome,[1],inactive
O=S(=O)(c1ccc(Cl)cc1)c1ccc(Cl)cc1,outcome,[1],inactive
CNC(=O)O/N=C/C(C)(C)S(C)=O (stereo not drawn),outcome,[1],inactive
Nc1ccc(N=Nc2ccc(-c3ccc(N=Nc4c(S(=O)(=O)O)cc5cc(S(=O)(=O)O)c(N=Nc6ccccc6)c(O)c5c4N)cc3)cc2)c(N)c1,outcome,[1],inactive
O=CC=O,outcome,[1],inactive
C[C@@H](Oc1ccc(Cl)cc1Cl)C(=O)O,outcome,[1],inactive
COC(=O)Cc1ccccc1,outcome,[1],inactive
CC(C)OC(=S)S,outcome,[1],inactive
O=C(CCl)CCl,outcome,[1],inactive
OCC(O)CCl (stereo not drawn),outcome,[1],inactive
COc1cc(-c2ccc(N)c(OC)c2)ccc1N,AC50,[2],58.7 µM (active)
same,outcome,[2],inactive
same,outcome,[3],inactive
same,AC50,[4],26.9 µM (active)
same,outcome,[4],inactive
same,outcome,[5],inactive
same,AC50,[6],12.7 µM (active)
same,outcome,[6],inactive
same,outcome,[7],inactive
same,outcome,[8],inactive
same,AC50,[9],13.8 µM (active)
same,outcome,[9],inactive
same,AC50,[10],56.5 µM (active)
same,outcome,[10],inactive
same,AC50,[11],24.8 µM (active)
same,outcome,[11],inactive
same,AC50,[12],14.3 µM (active)
same,outcome,[12],inactive
same,AC50,[13],24.8 µM (active)
same,outcome,[13],inactive
same,AC50,[14],42.1 µM (active)
same,outcome,[14],inactive
same,AC50,[15],50.8 µM (active)
same,outcome,[15],inactive
same,outcome,[16],inactive
same,outcome,[17],inactive
same,AC50,[18],35.2 µM (active)
same,outcome,[18],inactive
same,outcome,[19],inactive
same,outcome,[20],inactive
